Screens deposited in PubChem BioAssay by National Center for Advancing Translational Sciences (NCATS).
In the library only some 19% were active in any assay of this set; here they are far more common.
HT1080NT lethal: kills 2HG-producing HT-1080-NT fibrosarcoma cells. 360,000 tested, 1.6% active. HT-1080-NT fibrosarcoma viability, CellTiter-Glo ATP luminescence, 48 h. AID 686970. Potency, µM (highest dose often 46.1 µM), for the others: top-dose activity, negative = less viability, usual class: cytotoxic;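 further: NT is the 2HG producing partner of a matched IDH1 knockdown line; 0% = DMSO-treated cells and -100% = media-only wells without cells; nearly all actives have a fitted effect of over 55% in size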
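HT-1080-NT fibrosarcoma cells (2HG-overproducing), 750 cells/well in RPMI with 5% FBS, dosed after 2 h and incubated 48 h at 37C. CellTiter-Glo luminescence normalized to DMSO and no-cell wells; concentration-response curves fitted and classed.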
KB-V1 cytotox: KB-V1 MDR subline cytotoxicity. KB-V1 MDR cells viability, CellTiter-Glo, 72 h. AID 1347076. 400,000 tested, 3.4% active. Potency, µM (top dose mostly 46.1 µM), actives largely listed as cytotoxic; further: nearly all actives have a fitted effect of over 60% in size
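Potencies derive from concentration-effect curves fitted to normalized luminescence (CellTiter-Glo) of KB-V1 cells treated for 72 h at 37 degrees C in phenol-red-free DMEM containing 10% FBS.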
TDP1 cell CPT: growth inhibition of DT40 Tdp1-/-;hTDP1 cells with camptothecin (screen for TDP1 inhibitors); chicken DT40 Tdp1-/-;hTDP1 cells + 20 nM CPT, ATP luminescence, 48 h; Potency, µM (doses to about 46.2 µM), for the others: top-dose activity change, negative = growth inhibition, most hits filed as inhibitors; 420,000 tested, 12% active; further: nearly all actives have a fitted effect of over 55% in size
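Cell growth measured by CellTiter-Glo luminescence after a minimum 48 h, 37 C compound exposure with 20 nM CPT in Tdp1-knockout DT40 cells stably expressing hTDP1, seeded 400/well; qHTS titration format.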
HT1080 IDH1KD tx: toxicity to HT-1080 IDH1 knockdown cells (counter line). HT-1080 IDH1 knockdown viability, ATP luminescence, 48 h. Potency, µM (top dose mostly 46.1 µM), for inactives: at the highest dose activity, negative = toxicity, hits mostly cytotoxic. 360,000 tested, 2% active;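 further: 0% = DMSO wells and -100% = cell-free medium wells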
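Luminescent ATP read-out (CellTiter-Glo, 10 min at room temperature) after 48 h compound exposure at 37 °C gave viability of IDH1-knockdown HT-1080 cells. Activity was normalised to DMSO and cell-free wells, then fitted as concentration-response curves.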
KB-3-1 tox: KB-3-1 parental cell cytotoxicity. Potency, µM (top dose mostly 46.1 µM), actives largely listed as cytotoxic. KB-3-1 viability, CellTiter-Glo ATP luminescence, 72 h. 400,000 tested, 1.4% active; further: nearly all actives have a fitted effect of over 60% in size
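Cytotoxicity in the drug-sensitive parental line KB-3-1 was scored as loss of CellTiter-Glo luminescence following 72 h incubation with compound. Values come from curve fitting of normalized concentration-response data.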
TDP1 cell noCPT: qHTS for Inhibitors of human tyrosyl-DNA phosphodiesterase 1 (TDP1): qHTS in cells in absence of CPT; DT40 Tdp1-/- hTDP1 cells, no CPT, ATP luminescence, 48 h; Potency, µM (series often up to 46.2 µM), for the others: at the top dose activity change, negative = growth inhibition, most hits filed as inhibitors; 420,000 tested, 15% active; AID 686978, 2013; further: nearly all actives have a fitted effect of over 55% in size
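DT40 Tdp1-/-;hTDP1 cells, no CPT (DMSO vehicle only), 400 cells/well; compounds pin-transferred; ≥48 hr, 37 °C; CellTiter-Glo 30 min RT dark, luminescence read.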
* hit, by the source's call; i = inactive; ? = inconclusive; . = not tested or not shown; [ ] = dose if it differs, or a comment. The call rests on the fitted dose curve; in most records, active means well fitted curve in the direction sought with a large enough effect; inconclusive means small, poorly fitted or top-dose-only effect, or another doubt; inactive means no such curve, though single readings can be large; an effect the other way counts as inactive or inconclusive. Unless noted, on the % scale 0 is the no-effect control and ±100 the full control effect; potency means the concentration at half of the fitted maximal effect.

SMILES | HT1080NT lethal | KB-V1 cytotox | TDP1 cell CPT | HT1080 IDH1KD tx | KB-3-1 tox | TDP1 cell noCPT
Cc1ccc(SCCN2CCN(CCc3ccccc3)CCC2=O)cc1 | -1.0% | i | 16.4µM* | -1.5% | i | 16.4µM*
Cc1nnc(N2CCOCC2)c2nn(-c3cccc(Cl)c3)c(C)c12 | -3.5% | 3.66µM* | ? | 0.9% | i | ?
OC1CCN(Cc2ccc3c(c2)CN(Cc2ccc(Oc4ncccn4)cc2)CCO3)CC1 | . | . | 0.6% | . | . | -8.2%
Cc1ccc(S(=O)(=O)NCC(=O)OCC(=O)NCc2cccs2)cc1 | 1.9% | i | -1.2% | -0.3% | i | -11.2%
C/C=C(\C)C(=O)O[C@H]1C[C@@]2(C)CCC(C(C)C)C2(O)CC[C@@]1(C)O (some centres undefined) | . | . | -8.4%[9.04 µM] | . | . | -12.4%[9.04 µM]
Cc1cc(NC(=O)c2ccc3nccnc3c2)ccc1Br | -10.4% | . | ? | -7.8% | . | ?
COc1cc(CN2CC(=O)N(c3ccccc3Cl)C2=S)cc(OC)c1OC | -5.5% | ? | 18.4µM* | -19.7% | i | ?
CCn1c2ccccc2c2nnc(SCc3ccc(C(=O)OC)o3)nc21 | -6.6% | ? | 18.4µM* | -15.3% | i | 23.1µM*
Cc1ccc(S(=O)(=O)c2c(C)nn(C(C)(C)C)c2OC(=O)c2cccs2)cc1 | 23.1µM* | i | -8.6% | 25.9µM* | i | -23.3%
CCOC(=O)c1ccccc1NC(=O)CN(c1cc(C(F)(F)F)ccc1Cl)S(C)(=O)=O | . | i | ? | . | i | ?
CCC(Oc1ccccc1OC)C(=O)N1CC(=O)Nc2ccccc21 (centres undefined) | 10.3% | i | 5.0% | 20.6% | ? | -6.5%
O=C(Nc1c(C(=O)Nc2ccc(F)cc2)oc2ccccc12)c1cc2ccccc2o1 | . | i | ? | . | i | 18.4µM*
CCOC(=O)c1[nH]c(C)c(/C(O)=C2\C(=O)C(=O)N(CCN3CCOCC3)C2c2cccs2)c1C (centres undefined) | ? | ? | -1.5% | ? | 20µM* | -5.9%
COc1ccc(-c2cnnc(N/N=C/c3ccc(O)c(OC)c3)n2)cc1 | ? | 5.8µM* | 5.17µM* | 5.17µM* | 4.11µM* | 5.17µM*
CC(C)OC(=O)CN1CCN(C2c3ccccc3-c3ccccc32)CC1 | -0.9% | i | ? | 2.3% | i | 29.1µM*
Cc1nnc(NC(=O)c2ccc(S(=O)(=O)N3CCCCCC3)cc2)o1 | -10.1% | ? | -22.5% | -23.2% | ? | ?
Cc1ccc(-n2nc(C)c(C(=O)Nc3cccc(C(=O)NC4CC4)c3)n2)c(C)c1 | -10.4% | ? | 11.6µM* | -22.5% | i | 8.2µM*
O=[N+]([O-])c1ccc(Sc2cccc3cccnc23)c([N+](=O)[O-])c1 | ? | i | 4.61µM* | -27.0% | ? | 4.61µM*
OC(CNCc1ccco1)Cn1c2ccc(Br)cc2c2cc(Br)ccc21 (centres undefined) | ? | i | 14.6µM* | ? | i | 18.4µM*
O=C(CN1CCC(NC(=O)c2ccccc2)CC1)NCc1ccccc1F | -4.1% | i | 3.9% | -3.9% | i | -2.4%
COc1ccccc1-c1cc(C(F)(F)F)c(C#N)c(=O)[nH]1 | 3.4% | i | 26.5% | -1.2% | i | 21.6%
COC(=O)c1sc(NC(=O)c2cc3c(s2)CCCC3)nc1C | -7.5% | i | -15.7% | 5.7% | i | 20.6µM*
Cc1ccc2c(CNCCc3ccco3)c(C(=O)O)n(Cc3ccc(F)cc3)c2c1 | . | ? | 20.6µM* | . | ? | 25.9µM*
CC(NC(N)=O)C(=O)Nc1ccc(Cl)c(S(=O)(=O)Nc2ccc(Cl)cc2)c1 (centres undefined) | 13.4% | i | -0.4% | -1.8% | i | -7.4%
Cc1ccc(SC[C@H](c2ccccc2)N2CCN(CC(C)C)CCC2=O)cc1 | 0.8% | i | 16.4µM* | 8.4% | i | 11.6µM*
SMILES | HT1080NT lethal | KB-V1 cytotox | TDP1 cell CPT | HT1080 IDH1KD tx | KB-3-1 tox | TDP1 cell noCPT
Cc1cc(Cc2ccc([N+](=O)[O-])cc2)c(C)cn1 | -7.0% | ? | -25.9% | -13.0% | i | -19.0%
CCCC#Cc1ccc2c(c1)O[C@@H](CN(C)Cc1ccc3c(c1)OCO3)[C@H](C)CN([C@@H](C)CO)S2(=O)=O | ? | ? | 7.31µM* | ? | 20.6µM* | 2.31µM*
CCSc1ccc(C(=O)Nc2cccc(C)n2)cc1[N+](=O)[O-] | -0.5% | ? | -11.9% | -9.3% | ? | ?
Cc1cccc(N2CCN(C(=O)Cc3ccc(-n4c(=O)[nH]c5ccsc5c4=O)cc3)CC2)c1C | 9.1% | 14.6µM* | -19.3% | 8.0% | i | ?
Cc1cc([N+](=O)[O-])nn1CCCC(=O)Nc1c(C)n(C)n(-c2ccccc2)c1=O | 3.0% | i | -18.2% | 11.0% | i | -7.1%
COc1cc2oc(-c3ccccc3)cc(=O)c2cc1O | . | . | 3.4% | . | . | 0.2%
CCN=C1S/C(=C\c2cc(Br)c(O)c(OC)c2)C(=O)N1CC | 5.8% | i | -25.9% | 1.3% | i | -0.1%
O=C(CSc1nnc(NC(=O)c2ccc(F)cc2F)s1)NC1CCCC1 | -15.7% | i | -6.4% | -0.7% | i | -11.0%
COc1cc(C=C(c2nc3ccccc3s2)c2nc3ccccc3s2)ccc1O | ? | i | -17.9% | ? | i | -27.6%
CCN(Cc1cnn(C)c1)C(=O)c1ccc2nc(Cc3cccc(Cl)c3)oc2c1 | -11.0% | i | 23.1µM* | -7.5% | i | 23.1µM*
O=c1c2ccccc2nc2n1C(CSCc1ccc(Cl)cc1Cl)CS2 (centres undefined) | -1.6% | 5.8µM* | 9.2µM* | -0.6%[9.24 µM] | ? | 6.51µM*
CCC(=O)N(Cc1ccc(S(N)(=O)=O)cc1)C1CC(=O)N(c2ccc(OC)cc2)C1=O (centres undefined) | 7.7% | i | -6.4% | 15.9% | i | -2.5%
Cc1ccc(Nc2nc(-c3ccc(S(=O)(=O)N4CCCC4)cc3)cs2)cc1C | ? | 2.59µM* | ? | ? | 7.31µM* | 20.6µM*
Cc1ccc(NC(=O)Cn2cc(C(F)(F)F)cc(Cl)c2=O)cc1S(=O)(=O)N1CCCCC1 | -13.3% | i | ? | -16.7% | ? | ?
COc1cc(/C=N/N=C(\N)c2nonc2N)cc(OC)c1O | -18.2% | i | -9.6% | 11.7% | i | ?
Cc1cccc(NC(=O)NNC(=O)c2cc3occc3[nH]2)c1C | 2.9% | i | 0.6% | 10.4% | i | -29.7%
CC(C)c1ccc(CNc2nc(-c3ccco3)nn2S(=O)(=O)c2ccc(F)cc2)cc1 | . | i | 20.6µM* | . | ? | ?
